Source: PubChem BioAssay
Sampled rows, rich in hits. Any-hit rate of the full collection: about 19%.
DT40 TDP1 CPT: growth inhibition of DT40 Tdp1-/-;hTDP1 cells with camptothecin (screen for TDP1 inhibitors) | chicken DT40 Tdp1-/-;hTDP1 cells + 20 nM CPT, ATP luminescence, 48 h | Potency, µM (highest dose often 46.2 µM), for inactives: at the top dose activity change, negative = growth inhibition, usual class: inhibitors | 12% of 420,000 active | AID 686979; note: potency is the fitted concentration of half-maximal effect; nearly all actives have a fitted effect of over 55% in size
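Chicken DT40 Tdp1-/- cells stably complemented with human TDP1 were seeded at 400 cells/well in medium containing 20 nM camptothecin, exposed to pin-transferred compounds, and grown at 37 °C for at least 48 hr. Viability was read as ATP luminescence.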
DT40 TDP1 no CPT: qHTS for Inhibitors of human tyrosyl-DNA phosphodiesterase 1 (TDP1): qHTS in cells in absence of CPT | Potency, µM (titrated, usually from 46.2 µM), for the others: at the top dose activity change, negative = growth inhibition, usual class: inhibitors | DT40 Tdp1-/- hTDP1 cells, no CPT, ATP luminescence, 48 h | 15% of 420,000 active | AID 686978, 2013; note: potency is the fitted concentration of half-maximal effect; nearly all actives have a fitted effect of over 55% in size
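Readout: luminescence from CellTiter-Glo after 30 min in the dark at RT. Cells: DT40 Tdp1-/- with stable hTDP1, 400/well. Exposure: compounds alone, ≥48 hr, 37 °C.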
TDP1 inh: TDP1 (human) enzyme inhibition. AID 485290. recombinant TDP1, AlphaScreen DNA substrate cleavage. Q9NUW8. Potency, µM (highest dose often 130 µM), for inactives: at the highest dose activity change, negative = inhibition, actives largely listed as inhibitors. 0.28% of 350,000 active; note: potency is the fitted concentration of half-maximal effect; nearly all actives have a fitted effect of over 40% in size
Target sequence (Q9NUW8 whole entry, looked up): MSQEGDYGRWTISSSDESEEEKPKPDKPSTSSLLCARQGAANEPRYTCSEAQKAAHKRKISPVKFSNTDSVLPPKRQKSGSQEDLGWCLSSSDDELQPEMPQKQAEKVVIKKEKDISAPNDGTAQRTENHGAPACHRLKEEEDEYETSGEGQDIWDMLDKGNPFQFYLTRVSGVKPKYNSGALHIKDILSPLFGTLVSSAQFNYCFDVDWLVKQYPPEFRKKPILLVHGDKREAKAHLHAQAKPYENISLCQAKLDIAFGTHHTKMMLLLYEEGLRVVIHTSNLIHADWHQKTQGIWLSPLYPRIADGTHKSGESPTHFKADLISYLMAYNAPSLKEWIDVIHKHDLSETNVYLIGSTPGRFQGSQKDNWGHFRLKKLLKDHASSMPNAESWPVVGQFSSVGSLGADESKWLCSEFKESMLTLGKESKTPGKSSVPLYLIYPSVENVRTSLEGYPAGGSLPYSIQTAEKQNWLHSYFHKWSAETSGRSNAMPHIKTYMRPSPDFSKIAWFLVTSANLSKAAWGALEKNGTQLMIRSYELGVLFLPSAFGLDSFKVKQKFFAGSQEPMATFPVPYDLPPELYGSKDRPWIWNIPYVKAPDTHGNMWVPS
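AlphaScreen read-out: signal falls as enzyme removes the 3' tyrosine-FITC from a 5'-biotinylated DNA oligo (15 nM, 5 min, RT). Enzyme was E. coli-made recombinant Tdp1 at 1 nM, exposed to compound for 15 min beforehand; beads 10 ug/ml, 10 min.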
ELG1 DNA repair: inhibitors of ELG1-dependent DNA repair in HEK293T cells; HEK293T ELG1-luciferase reporter, luminescence, 16 h; DNA damage induced by 5-fluorouridine; Potency, µM (series often up to 46.1 µM), inactives show at the top dose activity change, negative = inhibition, actives largely listed as inhibitors; 2.3% of 330,000 active; AID 504467; note: potency is the fitted concentration of half-maximal effect; nearly all actives have a fitted effect of over 55% in size
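Reporter activity after DNA damage by 5-fluorouridine is monitored. Compound-treated cells incubate 16 hr at 37 °C, then ONE-Glo is added for 30 min before luminescence reading.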
IL-1B inflam inh: blocks inflammasome-driven IL-1 beta release. THP-1 LPS/ATP IL-1B secretion, AlphaLISA, 16 h; stronger effect = lower value. activity change, % at 57.5 µM. 4.7% of 360,000 active. AID 743279; in the data active = activity change below about -50%; inconclusive = mostly about -30% to -49%
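Secreted IL-1B measured by AlphaLISA bead assay after 16 h compound exposure of THP-1 cells; compounds (final up to 57.5 uM) added 1 h before LPS (250 ng/mL) and ATP (1.25 mM) stimulation; lower signal means less secretion.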
Giardia killer: Giardia lamblia killing; Giardia lamblia trophozoite viability; 0.15% of 340,000 active; activity change, % at 7.66 µM, hits read low; AID 540267; in the data active = activity change below about -80%; inconclusive = between about -30% and that limit;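 note: parasites exposed to compound for two days anaerobically before the ATP read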
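Luminescent ATP signal served as the viability read-out, measured 15-30 min after adding ATP detection reagent to trophozoites that had been incubated with compounds for 48 hrs at 37 deg C anaerobically at 100 cells/well.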
An asterisk follows results filed as active; i = inactive; ? = inconclusive; . = not tested or not shown; [ ] = remark or other dose. Unless noted, calls come from the whole dose curve; as a rule, active = well fitted curve in the direction sought with a large enough effect; inconclusive = small, poorly fitted or top-dose-only effect, or another doubt; inactive = no such curve, though single readings can be large; an effect the other way counts as inactive or inconclusive. % is set by controls: 0 for no effect and ±100 for the full control effect.

SMILES	DT40 TDP1 CPT	DT40 TDP1 no CPT	TDP1 inh	ELG1 DNA repair	IL-1B inflam inh	Giardia killer
CN(C)CCCN(C(=O)c1ccc(Cl)s1)c1nc2cc3c(cc2s1)OCO3	?	?	4.8%	?	-98.2*	-1.6
O=[N+]([O-])c1ccc2nc(-c3ccccc3[N+](=O)[O-])[nH]c2c1	0.1%	-12.0%	3.7%	26.3%	?	-1.4
Cc1c(P(=S)(c2ccccc2)c2ccccc2)c2ccccc2n1CCCc1ccccc1	.	.	0.8%	.	.	.
CCCn1c(NC(=O)c2ccccc2Br)nc2ccccc21	?	23.1µM*	10.0%	0.0%	4.9	-26.0
COc1cccc(CNC(=O)Cn2cccc2C(=O)c2ccccc2)c1	-13.9%	-11.4%	-2.5%	.	.	.
COc1ccccc1CNC(=O)CN1C(=O)CSc2ccc(S(=O)(=O)N3CCCCC3)cc21	?	20.6µM*	2.6%	.	.	.
Cc1ccc(S(=O)(=O)N2CCOCC2)cc1C(=O)NCc1cccnc1	-3.6%	-1.2%	-9.1%	1.3%	22.5	9.1
COc1ccc(NC(=O)N(C)C[C@H]2OCc3cnnn3CCCC(=O)N([C@@H](C)CO)C[C@H]2C)cc1	-15.5%	-18.4%	.	.	17.0	.
COc1ccc(OC2C(=O)N(Cc3ccc4c(c3)OCO4)C2c2cccs2)cc1 (centres undefined)	?	?	2.0%	?	-81.2*	11.1
OCC[C@H]1C[C@@H](O)[C@H](O)[C@@]2(CCCCO2)O1	2.6%	9.7%	.	.	0.9	14.9
CCCCc1cn([C@@H](CCCCNC(=O)OC(C)(C)C)C(=O)N2CCN(C(=O)OC(C)(C)C)CC2)nn1	?	?	3.8%	-14.1%	-12.9	23.6
CCS(=O)(=O)c1ncc(Cl)c(C(=O)Nc2ccc(C)cc2)n1	1.64µM*	1.84µM*	2.3%	?	-98.8*	-27.6
COc1cc(-c2nc(-c3ccccc3)c(-c3cccs3)[nH]2)cc(OC)c1OC	16.4µM*	23.1µM*	2.0%	?	?	4.5
CCOc1ccc(NC(=O)C2CCN(S(=O)(=O)c3c(C)noc3/C=C/c3c(C)cc(C)cc3C)CC2)cc1	9.2µM*	6.51µM*	4.1%	.	.	.
COc1ccc(CC(=O)NCC2CCCN(Cc3ccccc3Cl)C2)cc1 (centres undefined)	-27.5%	-26.3%	.	0.5%	9.2	7.0
Cc1sc2ncnc(N3CCN(S(=O)(=O)c4ccccc4)CC3)c2c1C	8.2µM*	6.51µM*	1.4%	?	32.5	5.9
Cc1nc2cc(-c3cccc(F)c3)nn2c(C)c1CCC(=O)NC(C)c1ccc2c(c1)OCCO2 (centres undefined)	16.4µM*	?	0.0%	?	-7.3	19.3
CCN1CCN(Cc2ccc(NC(=O)c3cc(NC(=O)C4=NN(c5ccccc5)C(=O)C4)cc(OC)c3)cc2C(F)(F)F)CC1	?	?	3.5%	?	-3.0	-9.7
CCN1CCN(c2ncnc3c2sc2nc(N4CCOCC4)c4c(c23)CCC4)CC1	?	?	0.0%	-8.3%	44.5	-5.5
CCN(CC)c1ncnc2c1ncn2Cc1c(Cl)cccc1Cl	?	?	-0.7%	?	-8.2	-3.4
N#CC1=C(N)Oc2cc(O)ccc2C1c1ccccc1 (centres undefined)	-22.0%	?	8.7%	-12.5%	-3.4	-17.1
Cc1ccc(S(=O)(=O)c2nc(Nc3ccccc3C#N)sc2Cl)cc1	?	2.59µM*	7.9%	-0.3%	9.2	16.7
CCOc1cc(C(=O)N2CCCN(C)CC2)cc(OCC)c1OCC	11.1%	-0.1%	.	-3.6%	-2.2	-0.8
CC1CCN(CC(O)COCCC23CC4CC(CC(C4)C2)C3)CC1 (centres undefined)	20.6µM*	20.6µM*	0.5%	?	?	5.6
CC(=O)c1ccc2c(c1)OCCOCCOc1ccccc1OCCOCCO2	18.4µM*	23.1µM*	6.3%	0.0%	-15.0	28.0
SMILES	DT40 TDP1 CPT	DT40 TDP1 no CPT	TDP1 inh	ELG1 DNA repair	IL-1B inflam inh	Giardia killer
CN(C)S(=O)(=O)c1cccc(C(=O)Nc2ccc3c(c2)CCC3)c1	16.4µM*	18.4µM*	.	?	-21.2	-13.7
COc1ccc(-c2nc3ccc(C)cn3c2Cc2ccc(C)cc2)cc1OC	23.1µM*	14.6µM*	.	.	-18.7	.
CCOc1ccccc1N(CC(=O)Nc1ccccc1F)S(=O)(=O)c1ccccc1	-24.0%	-26.1%	0.7%	-17.2%	?	8.0
CC(C)(O)C(=O)NN(Cc1ccccc1)c1ccccc1	-6.4%	3.7%	1.3%	2.2%	40.1	4.2
CCN(CC)c1ccc(NC(=O)COCc2cc(-c3ccc4c(c3)OCO4)on2)c(C)c1	?	?	13.7%	.	.	.
CCCOC(=O)NCCCN(C)C	.	.	8.9%	.	.	.
CCOC(=O)N1CCC(NC(=O)C2CCCN(c3nc4ccccc4o3)C2)CC1 (centres undefined)	-9.3%	-18.0%	5.2%	-19.7%	-4.7	-18.5
CCN(C(=O)COC(=O)c1ccccc1Cc1ccccc1)c1c(N)n(Cc2ccccc2)c(=O)[nH]c1=O	?	?	.	.	-5.4	-0.1
CC(C)C[C@H]1CNC(=S)N1CC1CCCN1C[C@H](CC(C)C)N1C[C@H](Cc2ccc(O)cc2)N(CC2CCCCC2)C1=S (some centres undefined)	?	18.4µM*	.	.	0.0	7.8
CN1CCN(c2ccccc2NC(=O)c2cccc(OCc3ccccc3)c2)CC1	?	20.6µM*	3.3%	20.6µM*	-65.3*	-3.7
COc1ccc(Cl)cc1NC(=O)NN1CCN(C)CC1	-10.3%	18.6%	14.1µM*	-9.8%	-26.0	-1.9
COCCn1c(=O)[nH]c2cc(C(=O)N3CCN(c4cccc(Cl)c4)CC3)ccc2c1=O	23.1µM*	9.2µM*	11.8%[0.0935 µM]	?	-25.7	-12.5
O=[N+]([O-])c1ccc2nc(NN=Cc3ccc(O)cc3)sc2c1	29.1µM*	?	.	.	-95.5*	6.5
COCCNC(=O)CSc1c2c(nc3cc(Cl)ccc13)CCCC2	?	?	1.3%	.	.	.
Cc1cc(C)nc(SCC(=O)Nc2ccc3c(c2)OCO3)n1	-14.2%	0.0%	1.1%	-5.8%	-83.0*	-3.4
CC(C)(C)c1ccc(S(=O)(=O)NCCc2ccncc2)cc1	?	16.4µM*	0.0%	5.8%	-28.8	2.2
CCc1ccccc1N1CC(c2nc3ccccc3n2CC(C)C)CC1=O (centres undefined)	14.6µM*	20.6µM*	0.0%	.	.	.
